Measured values taken from PubChem BioAssay (NCATS).
Results filed as inconclusive are left out. Active and inactive are the calls of the source. Calls come from the whole dose curve; as a rule, active = well fitted cell-killing curve with a large enough effect; inconclusive = small, poorly fitted or top-dose-only effect, or effect the other way; inactive = flat fitted curve, though single readings scatter.

Experiments:
Assay in all cases: Primary qHTS to identify gynecologic anti-cancer compounds using libraries of approved drugs and bioactive compounds (AID 1345084); note: nearly all actives have a fitted effect of over 55% in size
C33A = conditions: Gynecologic cancer cell panel viability, ATPlite luminescence, 48 h; series mostly up to 57.5 µM
In short: (§1)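 In this quantitative HTS, cell killing is estimated from loss of ATP-dependent luciferase light. Cells see five compound concentrations over a 48 h exposure.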

CAOV3 = conditions: Gynecologic cancer cell panel viability, ATPlite luminescence, 48 h; series mostly up to 57.5 µM
In short: as §1

CASKI = conditions: Gynecologic cancer cell panel viability, ATPlite luminescence, 48 h; series mostly up to 57.5 µM
In short: as §1

Es-2 = conditions: Gynecologic cancer cell panel viability, ATPlite luminescence, 48 h; series mostly up to 57.5 µM
In short: as §1

HeLa = conditions: Gynecologic cancer cell panel viability, ATPlite luminescence, 48 h; series mostly up to 57.5 µM
In short: as §1

Hek293T = conditions: Gynecologic cancer cell panel viability, ATPlite luminescence, 48 h, control line for the selectivity index; series mostly up to 57.5 µM
In short: as §1

JEG-3 = conditions: Gynecologic cancer cell panel viability, ATPlite luminescence, 48 h; series mostly up to 57.5 µM
In short: as §1

OV90 = conditions: Gynecologic cancer cell panel viability, ATPlite luminescence, 48 h; series mostly up to 57.5 µM
In short: as §1

PA-1 = conditions: Gynecologic cancer cell panel viability, ATPlite luminescence, 48 h; series mostly up to 57.5 µM
In short: as §1

SKOV3 = conditions: Gynecologic cancer cell panel viability, ATPlite luminescence, 48 h; series mostly up to 57.5 µM
In short: as §1

Tov-21-G = conditions: Gynecologic cancer cell panel viability, ATPlite luminescence, 48 h; series mostly up to 57.5 µM
In short: as §1

Tov112D = conditions: Gynecologic cancer cell panel viability, ATPlite luminescence, 48 h; series mostly up to 57.5 µM
In short: as §1

Measured: Potency

CC1(C)CC2C=C(C(=O)O)C3COC(=O)C(O)(CO)C23C1 (stereo not given)
inactive: C33A | CAOV3 | CASKI | Es-2 | HeLa | Hek293T | JEG-3 | OV90 | PA-1 | SKOV3 | Tov-21-G | Tov112D

CC1=CC(=O)C2(OC3OC(C)C(O)C(OC(=O)/C=C/c4ccccc4)C3O)C=COC(OC3OC(CO)C(O)C(O)C3O)C12 (stereo not given)
inactive: C33A | CAOV3 | CASKI | Es-2 | HeLa | Hek293T | JEG-3 | OV90 | PA-1 | SKOV3 | Tov-21-G | Tov112D

C=C(C)C1Cc2cc(C(=O)OC3OC(CO)C(O)C(O)C3O)ccc2O1 (stereo not given)
inactive: C33A | CAOV3 | CASKI | Es-2 | HeLa | Hek293T | JEG-3 | OV90 | PA-1 | SKOV3 | Tov-21-G | Tov112D

O=C(O)Cc1cn(C2OCC(O)C(O)C2O[C@@H]2O[C@H](CO)[C@@H](O)[C@H](O)[C@H]2O)c2ccccc12 (stereo not given in full)
inactive: C33A | CAOV3 | CASKI | Es-2 | HeLa | Hek293T | JEG-3 | OV90 | PA-1 | SKOV3 | Tov-21-G | Tov112D

CC(=O)OC[C@]12[C@H](OC(C)=O)C(=O)[C@@H]3[C@@H](OC(C)=O)[C@@]14O[C@@]3(C)COC(=O)c1cccnc1[C@@H](C)[C@H](C)C(=O)O[C@@H]([C@H](O)[C@@H]2OC(C)=O)[C@]4(C)O
inactive: C33A | CAOV3 | CASKI | Es-2 | HeLa | Hek293T | JEG-3 | OV90 | PA-1 | SKOV3 | Tov-21-G | Tov112D

CC(=O)N1CCc2ccc(O)c(OC3OC(COC4OCC(O)(CO)C4O)C(O)C(O)C3O)c2C1Cc1ccc(O)cc1 (stereo not given)
inactive: C33A | CAOV3 | CASKI | Es-2 | HeLa | Hek293T | JEG-3 | OV90 | PA-1 | SKOV3 | Tov-21-G | Tov112D

O=C(O)COCCN1CCN([C@H](c2ccccc2)c2ccc(Cl)cc2)CC1
inactive: C33A | CAOV3 | CASKI | Es-2 | HeLa | Hek293T | JEG-3 | OV90 | PA-1 | SKOV3 | Tov-21-G | Tov112D

CC1=C(C)C(=O)OC(C(C)C2CCC3C4C5OC5C5(O)CC(OC6OC(CO)C(OC7OC(C)C(O)C(O)C7O)C(O)C6O)CC(O)C5(C)C4CCC23C)C1 (stereo not given)
inactive: C33A | CAOV3 | CASKI | Es-2 | HeLa | Hek293T | JEG-3 | OV90 | PA-1 | SKOV3 | Tov-21-G | Tov112D

CC1CC[C@]2(C(=O)O)CC[C@]3(C(=O)O)C(=CCC4[C@@]5(C)CC[C@H](OC6OC(C)C(O)C(OC7OC(CO)C(O)C(O)C7O)C6O)C(C)(C)C5CC[C@]43C)C2C1C (stereo not given in full)
inactive: C33A | CAOV3 | CASKI | Es-2 | HeLa | Hek293T | JEG-3 | OV90 | PA-1 | SKOV3 | Tov-21-G | Tov112D

CC(=O)OC[C@H]1O[C@H](O[C@]2(CO)O[C@H](CO)[C@@H](OC(=O)/C=C/c3ccccc3)[C@@H]2O)[C@H](O)[C@@H](O)[C@@H]1O
inactive: C33A | CAOV3 | CASKI | Es-2 | HeLa | Hek293T | JEG-3 | OV90 | PA-1 | SKOV3 | Tov-21-G | Tov112D

C=C1CC23CC1CCC2C12OC(=O)C(C)(CCC1O)C2C3C(=O)O (stereo not given)
inactive: C33A | CAOV3 | CASKI | Es-2 | HeLa | Hek293T | JEG-3 | OV90 | PA-1 | SKOV3 | Tov-21-G | Tov112D

CC(=O)CC1CCC(C(C)C(=O)OCC(O)CO)O1 (stereo not given)
inactive: C33A | CAOV3 | CASKI | Es-2 | HeLa | Hek293T | JEG-3 | OV90 | PA-1 | SKOV3 | Tov-21-G | Tov112D

COC(=O)C1=CO[C@@H](O[C@@H]2O[C@H](CO)[C@@H](O)[C@H](O)[C@H]2O)[C@H]2[C@@H]1C=C[C@@]21C=C([C@H](C)O)C(=O)O1
inactive: C33A | CAOV3 | CASKI | Es-2 | HeLa | Hek293T | JEG-3 | OV90 | PA-1 | SKOV3 | Tov-21-G | Tov112D

COc1ccc2cc(C(C)C(=O)Oc3ccc(C(N)=S)cc3)ccc2c1 (stereo not given)
inactive: C33A | CAOV3 | CASKI | Es-2 | HeLa | Hek293T | JEG-3 | OV90 | PA-1 | SKOV3 | Tov-21-G | Tov112D

Cc1ccc(F)cc1C(=O)Nc1ccc(C(=O)N2Cc3cccn3Cc3ccccc32)c(Cl)c1
inactive: C33A | CAOV3 | CASKI | Es-2 | HeLa | Hek293T | JEG-3 | OV90 | PA-1 | SKOV3 | Tov-21-G | Tov112D
